Calls of active or inactive are those of the source.
Key:
[1] = E. coli DRC41 culture turbidity changes, primary screen, E. coli filamentation inducer project, strain DRC41, OD650, 48 h (AID 1152);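 further: E. coli MC1000 strain DRC41 lacking acrAB efflux pump and sulA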; conditions: E. coli DRC41 (acrAB sulA), higher = more signal, called active from +8 up or from −8 down
[2] = small-molecule binders of probe aLefty1, primary screen, biochemical, small-molecule microarray, 635/667 nm fluorescence (AID 1153); conditions: higher = more signal;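 further: score merges spot fluorescence with signal-to-noise ratio from the scanned slide images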
[3] = PSAC antagonists in infected red cells, primary screen, cell-based, P. falciparum Indochina, OD700, 1 h (AID 1154); conditions: P. falciparum Indochina infected RBC osmotic lysis, higher = more signal, called active from +8 up or from −8 down
[4] = PSAC antagonists in infected red cells, primary screen, cell-based, P. falciparum Indochina, OD700, 2 h (AID 1155);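 further: lysis reports solute entry through the parasite surface anion channel PSAC; channel blockers reduce lysis of infected cells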; conditions: P. falciparum Indochina infected erythrocytes, osmotic lysis OD700; higher = more signal, called active from +8 up or from −8 down
[5] = osmotic lysis modulators in infected erythrocytes, primary screen, PSAC antagonist project, cell-based, P. falciparum Indochina, OD700, 3 h (AID 1156); conditions: higher = more signal, called active from +8 up or from −8 down
[6] = PSAC antagonists in infected red cells, primary screen, cell-based, P. falciparum Indochina, OD700, 18 h (AID 1157); conditions: P. falciparum Indochina infected erythrocytes, osmotic lysis OD700, 18 h; higher = more signal, called active from +8 up or from −8 down
[7] = modulators of S6 phosphorylation in cells, primary screen, cell-based, A549, cytoblot, luminescence, serum-stimulated (AID 1158); conditions: A549 phospho-S6 cytoblot, 5 h, higher = more signal;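 further: serum-stimulated A549 lung adenocarcinoma cells; signal is phosphorylated S6 detected by cytoblot immunostaining with HRP secondary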
[8] = molecular target: NADPH oxidase 2 (Homo sapiens) (UniProt P04839); test: NOX2-dependent H2O2 signal modulators, primary screen, NOX inhibitor project, cell-based, HEK293-NOX2, PMA-stimulated, Amplex Red fluorescence (AID 1159); conditions: 45 min, higher = more signal, called active from +8 up or from −8 down; further: test concentration not given here
[9] = molecular target: NADPH oxidase 4 (Homo sapiens) (UniProt Q9NPH5); test: NOX4-dependent H2O2 signal modulators, primary screen, NOX inhibitor project, cell-based, HEK293-NOX4, tetracycline-induced, Amplex Red fluorescence (AID 1160); conditions: 45 min, higher = more signal, called active from +8 up or from −8 down
[10] = molecular target: NADPH oxidase 5 (Homo sapiens) (UniProt Q96PH1); test: NOX5-dependent H2O2 signal modulators, primary screen, NOX inhibitor project, cell-based, HEK293-NOX5, Amplex Red fluorescence (AID 1161); conditions: HEK293-NOX5, ionomycin, 45 min, higher = more signal
[11] = A549 cell viability effects, profiling panel, calcein-AM fluorescence, 48 h, basal (AID 1162); conditions: higher = more signal; further: test concentration not given here
[12] = adipocyte viability effects, profiling panel, cell-based, 3T3-L1 adipocytes, calcein-AM fluorescence, 48 h, basal (AID 1163); conditions: 3T3-L1 adipocytes viability, higher = more signal; further: test concentration not given here
[13] = HepG2 cell viability effects, profiling panel, calcein-AM fluorescence, 48 h, basal (AID 1164); conditions: higher = more signal; further: test concentration not given here
[14] = MM1S cell viability effects, profiling panel, calcein-AM fluorescence, 48 h, basal (AID 1165); conditions: higher = more signal;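 further: viability of MM1S multiple myeloma cells under basal unstimulated conditions; test concentration not given here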
[15] = basal RPMI8226 viability, no added stimulus, profiling panel, cell-based, calcein-AM fluorescence, 48 h, PK04 Diversity Set (AID 1166); conditions: RPMI8226 myeloma viability, higher = more signal;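 further: cells grown under basal conditions without added stimulus; test concentration not given here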
[16] = basal HepG2 mitochondrial membrane potential changes, profiling panel, cell-based, JC-1 fluorescence, 24 h, 100 nL compound (AID 1167); conditions: higher = more signal; further: test concentration not given here
[17] = basal 3T3-L1 adipocyte mitochondrial potential changes, profiling panel, cell-based, JC-1 fluorescence, 3T3-L1 adipocytes, 24 h, 100 nL compound (AID 1168); conditions: JC-1 mitochondrial fluorescence, higher = more signal, called active from +8 up or from −8 down; further: test concentration not given here
[18] = basal RPMI8226 mitochondrial membrane potential changes, profiling panel, cell-based, JC-1 fluorescence, 24 h, 100 nL compound (AID 1169); conditions: RPMI8226 myeloma, JC-1 mitochondrial potential fluorescence, higher = more signal; further: test concentration not given here
[19] = basal MM1S mitochondrial membrane potential changes, profiling panel, cell-based, JC-1 fluorescence, 24 h, 100 nL compound (AID 1170); conditions: higher = more signal; further: test concentration not given here
[20] = A549 lung cancer cell viability effects, profiling panel, resazurin fluorescence, 24 h, PK04 Diversity Set (AID 1171); conditions: higher = more signal, called active from +8 up or from −8 down; further: test concentration not given here

Chain of NADPH oxidase 5 (Homo sapiens) (Q96PH1 whole entry, looked up): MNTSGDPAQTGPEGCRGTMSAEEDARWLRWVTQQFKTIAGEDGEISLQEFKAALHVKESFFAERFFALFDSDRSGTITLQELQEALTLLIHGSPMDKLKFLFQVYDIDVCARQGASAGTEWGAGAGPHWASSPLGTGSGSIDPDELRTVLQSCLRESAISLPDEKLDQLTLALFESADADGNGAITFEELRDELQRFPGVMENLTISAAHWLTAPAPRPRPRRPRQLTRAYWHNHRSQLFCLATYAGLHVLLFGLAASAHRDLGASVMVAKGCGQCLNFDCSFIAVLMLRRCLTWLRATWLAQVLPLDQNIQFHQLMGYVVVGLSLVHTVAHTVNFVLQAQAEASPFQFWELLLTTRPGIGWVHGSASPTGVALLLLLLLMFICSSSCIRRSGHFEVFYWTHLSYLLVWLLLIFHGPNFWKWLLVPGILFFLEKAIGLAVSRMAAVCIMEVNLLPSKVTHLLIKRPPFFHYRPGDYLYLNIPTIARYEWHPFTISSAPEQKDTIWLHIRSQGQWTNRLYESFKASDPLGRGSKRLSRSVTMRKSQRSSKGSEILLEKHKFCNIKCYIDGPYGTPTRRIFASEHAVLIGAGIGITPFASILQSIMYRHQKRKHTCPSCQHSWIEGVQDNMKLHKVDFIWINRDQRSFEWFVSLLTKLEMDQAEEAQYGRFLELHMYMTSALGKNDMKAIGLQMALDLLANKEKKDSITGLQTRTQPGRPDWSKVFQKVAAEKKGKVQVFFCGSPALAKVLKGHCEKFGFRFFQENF
Chain of NADPH oxidase 2 (Homo sapiens) (P04839 whole entry, looked up): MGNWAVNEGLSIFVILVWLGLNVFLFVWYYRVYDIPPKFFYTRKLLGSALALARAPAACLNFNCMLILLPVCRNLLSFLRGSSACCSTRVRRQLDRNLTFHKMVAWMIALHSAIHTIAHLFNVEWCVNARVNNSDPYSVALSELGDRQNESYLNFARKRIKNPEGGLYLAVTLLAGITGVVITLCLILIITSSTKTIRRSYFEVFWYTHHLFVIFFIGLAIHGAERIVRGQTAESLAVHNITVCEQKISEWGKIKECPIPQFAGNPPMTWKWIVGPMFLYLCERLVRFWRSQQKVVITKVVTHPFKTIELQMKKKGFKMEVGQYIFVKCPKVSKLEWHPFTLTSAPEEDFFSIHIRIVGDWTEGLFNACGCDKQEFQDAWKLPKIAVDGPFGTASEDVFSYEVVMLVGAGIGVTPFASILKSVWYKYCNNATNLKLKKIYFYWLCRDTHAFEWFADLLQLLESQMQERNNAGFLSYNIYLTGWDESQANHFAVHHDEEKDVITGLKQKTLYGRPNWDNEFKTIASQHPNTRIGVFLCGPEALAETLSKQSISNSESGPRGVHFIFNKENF
Chain of NADPH oxidase 4 (Homo sapiens) (Q9NPH5 whole entry, looked up): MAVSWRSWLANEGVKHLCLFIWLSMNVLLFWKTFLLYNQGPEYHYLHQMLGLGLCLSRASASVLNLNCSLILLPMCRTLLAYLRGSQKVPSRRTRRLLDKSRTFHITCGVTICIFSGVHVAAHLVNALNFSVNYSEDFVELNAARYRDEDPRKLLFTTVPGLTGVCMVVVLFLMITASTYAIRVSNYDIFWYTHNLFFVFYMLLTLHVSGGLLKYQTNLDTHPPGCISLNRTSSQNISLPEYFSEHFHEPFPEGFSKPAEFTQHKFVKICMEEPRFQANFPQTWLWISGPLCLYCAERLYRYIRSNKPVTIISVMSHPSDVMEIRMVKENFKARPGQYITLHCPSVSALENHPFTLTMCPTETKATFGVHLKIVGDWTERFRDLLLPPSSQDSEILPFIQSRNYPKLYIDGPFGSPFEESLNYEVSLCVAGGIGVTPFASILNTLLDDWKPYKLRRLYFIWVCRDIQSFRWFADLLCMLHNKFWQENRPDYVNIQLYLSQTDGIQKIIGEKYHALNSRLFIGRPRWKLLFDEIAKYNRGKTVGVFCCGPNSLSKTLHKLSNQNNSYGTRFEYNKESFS

Row | SMILES | z-score [1] | composite z-score [2] | z-score [3] | z-score [4] | z-score [5] | z-score [6] | z-score [7] | z-score [8] | z-score [9] | z-score [10] | z-score [11] | z-score [12] | z-score [13] | z-score [14] | z-score [15] | z-score [16] | z-score [17] | z-score [18] | z-score [19] | z-score [20]
1 | O=C1C[C@]2(c3ccc([N+](=O)[O-])cc3)C(=O)N(CCN3CCOCC3)c3cc(CO)ccc3[C@H]2N1C1CCCCC1 | 0.918 (inactive) | -0.0108 | 1.23 (inactive) | -0.837 (inactive) | -0.584 (inactive) | -0.507 (inactive) | 1.51 | -0.791 (inactive) | -0.0781 (inactive) | 1.18 | 0.648 | 0.239 | 1.87 | -0.121 | 0.346 | 0.756 | 0.155 (inactive) | 0.0691 | -0.509 | -1.17 (inactive)
2 | N#Cc1ccc(NN2C(C(O)c3c(F)cccc3Cl)C=CC3C(=O)N(c4ccccc4)C(=O)C32)cc1 (stereo not given) | -0.857 (inactive) | 0.192 | 22 (active) | 5.46 (inactive) | 1.21 (inactive) | 1.51 (inactive) | -1.17 | -1.1 (inactive) | -3.86 (inactive) | -2.98 | 0.212 | -0.684 | 0.0972 | -0.0928 | -0.91 | -1.41 | -1.82 (inactive) | -0.275 | -0.0893 | -0.0273 (inactive)
3 | C=CCOC(=O)[C@H]1[C@@H]2C(=O)O[C@@H](c3ccccc3)[C@@H](c3ccccc3)N2[C@@H](c2ccc(OCCOC(=O)[C@H]3C[C@H]4C(=O)N5CCC[C@H]5C(=O)N4[C@H]3c3ccc(O)cc3)cc2)[C@]12C(=O)Nc1ccc(I)cc12 | 0.917 (inactive) | 1.99 | 0.234 (inactive) | -0.588 (inactive) | -1.27 (inactive) | -1.39 (inactive) | 0.555 | -1.32 (inactive) | -1.09 (inactive) | -0.351 | 0.321 | 1.47 | -0.167 | -0.484 | -0.231 | -0.518 | -0.32 (inactive) | -0.00574 | -0.286 | -1.16 (inactive)
4 | OC([C@@H]1CC(c2ccccc2)=NO1)[C@H]1CC(c2ccccc2)=NO1 (stereo not given in full) | 2.12 (inactive) | 0.139 | 24.6 (active) | 9.43 (active) | 0.291 (inactive) | 1.07 (inactive) | 0.383 | -0.51 (inactive) | -0.0169 (inactive) | 0.357 | 1.51 | 0.222 | 1.59 | 0.703 | -0.132 | 1.05 | 0.635 (inactive) | -0.847 | 0.439 | 1.04 (inactive)
5 | CC(C)(C)OC(=O)CC[C@]12N=C(c3ccc(OCCCO)cc3)O[C@H]1c1ccccc1N(CCS(=O)(=O)c1ccccc1)C2=O | -1.59 (inactive) | 0.447 | 32.2 (active) | 28.5 (active) | 4.08 (inactive) | 8.71 (active) | -0.321 | -0.859 (inactive) | 1.12 (inactive) | -1.06 | 1.16 | 0.308 | 1.44 | -1.52 | -0.568 | -0.784 | 1.45 (inactive) | -1.09 | -0.719 | -1.71 (inactive)

— PubChem BioAssay
